Test results taken from the supplement of paper PMC9135407.
Where “and” joins values, the source holds several entries; their conditions need not be identical. Identical values can stand only once. Counter-ions that a name gives are not always drawn. Screen size: about 5,800 compounds; about 620 (11%) showed activity. The sample as a whole holds a higher share of actives than the screen did. Unmarked numbers belong to inactive results.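 Rule for the calls: active = score above a cut-off or among the top three wells of a plate; in these data no inactive exceeds 0.85.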

Tested on: primary human hepatic stellate cells (donor 1)
Assay: scaled lipid accumulation score (0 = DMSO-like, 1 = nortriptyline-like); higher = stronger HSC inactivation (lipid re-accumulation), active = hit call of the paper
Details: 48 h
[1] = library stock concentration: 1 mM
[2] = library stock concentration: 10 mM
[3] = library stock concentration: 3.33 mM

## CCCC[C@H](C)C[C@H](O)/C=C/[C@H]1[C@H](O)CC(=O)[C@@H]1CCCCC(CC(=O)O)OC (some centres undefined) [3-methoxy Limaprost]
[1]
  scaled lipid accumulation score: 0.012

## CCCCCC(=O)OC[C@H](CO)OC(=O)CCCCC [1,2-Dihexanoyl-sn-glycerol]
[1]
  scaled lipid accumulation score: 0.007

## CC(C)(CO)Cc1cc(C(C)(C)C)c(O)c(C(C)(C)C)c1 [listing 1 of 2 here]
[2]
  scaled lipid accumulation score: 0.861 (active)

## CC(C)(C=O)Cc1cc(C(C)(C)C)c(O)c(C(C)(C)C)c1
[2]
  scaled lipid accumulation score: 0.21 and ≤ -0.006

## CC(C)(CO)Cc1cc(C(C)(C)C)c(O)c(C(C)(C)C)c1 [listing 2 of 2 here]
[2]
  scaled lipid accumulation score: 0.139

## N.N.O=C([O-])C[O-].[Pt+2] [Nedaplatin]
Library stock concentration: 6.6 mM
  scaled lipid accumulation score: 0.028

## CC(C)[C@@H](O)CC[C@@H](C)[C@H]1CC[C@H]2[C@@H]3CC=C4C[C@@H](O)CC[C@]4(C)[C@H]3CC[C@]12C [24(S)-hydroxycholesterol]
Library stock concentration: 12.4 mM
  scaled lipid accumulation score: 0.006

## CN(C)Cc1ccc(-c2nc3cccc4c3n2CCNC4=O)cc1
[3]
  scaled lipid accumulation score: 0.037
[2]
  scaled lipid accumulation score: 0.491

## COc1ccc([C@@H]2CC(=O)c3c(O)cc(O[C@@H]4O[C@H](CO)[C@@H](O)[C@H](O)[C@H]4O[C@@H]4O[C@@H](C)[C@H](O)[C@@H](O)[C@H]4O)cc3O2)cc1O [Neohesperidin]
[3]
  scaled lipid accumulation score: ≤ 0
[2]
  scaled lipid accumulation score: 0.039

## C[C@H](NC(=O)C(C#N)=Cc1cccc(Br)n1)c1ccccc1
[3]
  scaled lipid accumulation score: 1.05 (active)

## CCC[C@H](NC(=O)/C(C#N)=C/c1cccc(Br)n1)c1ccccc1 [Degrasyn (WP1130)]
[3]
  scaled lipid accumulation score: 0.369
[2]
  scaled lipid accumulation score: 0.703

## C[C@H](NC(=O)/C(C#N)=C/c1cccc(Br)n1)c1ccccc1
[2]
  scaled lipid accumulation score: 0.586

## CC(=O)OCOC(=O)CN(CC(=O)OCOC(C)=O)c1ccccc1OCCOc1ccccc1N(CC(=O)OCOC(C)=O)CC(=O)OCOC(C)=O
[3]
  scaled lipid accumulation score: ≤ -0.009
[2]
  scaled lipid accumulation score: 0.697

## CC(C)C[C@H](NC(=O)[C@H]1O[C@@H]1C(=O)O)C(=O)NCCCCN=C(N)N
[3]
  scaled lipid accumulation score: 0.177
[2]
  scaled lipid accumulation score: ≤ 0 and ≤ -0.07

## C=C[C@]1(C)C[C@@H](OC(=O)CSC(C)(C)CNC(=O)[C@H](N)C(C)C)[C@]2(C)[C@H](C)CC[C@]3(CCC(=O)[C@H]32)[C@@H](C)[C@@H]1O [Valnemulin HCl]
[3]
  scaled lipid accumulation score: ≤ 0
[2]
  scaled lipid accumulation score: 0.491

## C=C[C@]1(C)C[C@@H](OC(=O)CS[C@@H]2C[C@H]3CC[C@@H](C2)N3C)[C@]2(C)[C@H](C)CC[C@]3(CCC(=O)[C@H]32)[C@@H](C)[C@@H]1O [Retapamulin]
[3]
  scaled lipid accumulation score: 0.412

## C=C[C@@]1(C)C[C@@H](OC(=O)CS[C@@H]2C[C@H]3CC[C@@H](C2)N3C)[C@@]2(C)[C@@H]3C(=O)CC[C@@]3(CC[C@@H]2C)[C@@H](C)[C@@H]1O [Retapamulin]
[2]
  scaled lipid accumulation score: 0.947 (active)

## Clc1ccc(C(c2ccc(Cl)cc2)[n+]2ccn(CC(OCc3ccc(Cl)cc3Cl)c3ccc(Cl)cc3Cl)c2)cc1 (centres undefined) [Calmidazolium chloride]
[2]
  scaled lipid accumulation score: 0.037

## O=C(O[C@H]1CN2CCC1CC2)N1CCc2ccccc2[C@@H]1c1ccccc1
[2]
  scaled lipid accumulation score: 0.352

## O=C(NCc1ccc(Cl)c(Cl)c1)O[C@H]1CCc2ccccc21
[1]
  scaled lipid accumulation score: 0.061

## O=C(O)CCC(=O)O.O=C(O[C@H]1CN2CCC1CC2)N1CCc2ccccc2[C@@H]1c1ccccc1 [Solifenacin succinate]
[2]
  scaled lipid accumulation score: 1.3 (active)

## O=C(O[C@H]1CN2CCC1CC2)N1CCc2ccccc2[C@@H]1c1ccccc1 [Solifenacin succinate]
[3]
  scaled lipid accumulation score: 0.293

## CC/C=C\C/C=C\C/C=C\CCCCCCCC(=O)O [.alpha.-Linolenic Acid]
[1]
  scaled lipid accumulation score: 0.009

## CC/C=C\C/C=C\C/C=C\CCCCCCCC(=O)O [Linolenic acid (18:3 n-3)]
[1]
  scaled lipid accumulation score: ≤ -0.021

## CC(=O)O[C@H]1Cc2ccccc2N(C(N)=O)c2ccccc21
[2]
  scaled lipid accumulation score: ≤ 0

## CCCC[P+](CCCC)(CCCC)Cc1ccc(NC(=O)C(Cc2ccc3ccccc3c2)NC(=NC2CCCCC2)NC2CCCCC2)cc1 (centres undefined)
[2]
  scaled lipid accumulation score: 0.797

## CNCc1ccc(-c2cc(-c3nc(-c4ccc(S(=O)(=O)C(C)C)cc4)cnc3N)on2)cc1 [listing 1 of 2 here]
[3]
  scaled lipid accumulation score: 1.12 (active)

## CNCc1ccc(-c2cc(-c3nc(-c4ccc(S(=O)(=O)C(C)C)cc4)cnc3N)on2)cc1 [listing 2 of 2 here]
[2]
  scaled lipid accumulation score: 0.254

## CCCCCCCC/C=C\CCCCCCCC(=O)OCC [Oleic Acid ethyl ester]
[1]
  scaled lipid accumulation score: 0.015

## O=C(CO)N1CCC(c2n[nH]c(-c3ccc(Cl)cc3)c2-c2ccncn2)CC1
Library stock concentration: 400 uM
  scaled lipid accumulation score: ≤ -0.005
Library stock concentration: 2 mM
  scaled lipid accumulation score: ≤ -0.005
[2]
  scaled lipid accumulation score: ≤ -0.005

## Cl.O[C@H](CNC[C@@H](O)[C@H]1CCc2cc(F)ccc2O1)[C@@H]1CCc2cc(F)ccc2O1 [Nebivolol hydrochloride]
[2]
  scaled lipid accumulation score: 0.861 (active)

## OC(CNCC(O)C1CCc2cc(F)ccc2O1)C1CCc2cc(F)ccc2O1 (centres undefined) [Nebivolol]
[3]
  scaled lipid accumulation score: 0.769
[2]
  scaled lipid accumulation score: ≤ 0

## CCCCCC(=O)/C=C/[C@@H]1[C@H](C/C=C\CCCC(=O)O)[C@H](O)C[C@H]1O [8-iso-15-keto Prostaglandin F2.beta.]
[1]
  scaled lipid accumulation score: ≤ 0

## COC(=O)c1ccc(O)c2nc3c(C=O)c(O)cc(O)c3nc12 [Lomofungin]
Library stock concentration: 6.4 mM
  scaled lipid accumulation score: ≤ -0.006

## Cn1cc(C(=O)OCC2CCN(CCNS(C)(=O)=O)CC2)c2ccccc21 [listing 1 of 2 here]
[2]
  scaled lipid accumulation score: 0.925 (active)

## COc1[nH]c2ccc(F)cc2c1C(=O)OCC1CCN(CCNS(C)(=O)=O)CC1.NS(=O)(=O)O
[2]
  scaled lipid accumulation score: 0.298

## Cn1cc(C(=O)OCC2CCN(CCNS(C)(=O)=O)CC2)c2ccccc21 [listing 2 of 2 here]
[2]
  scaled lipid accumulation score: 0.41

## C/C=C1\[C@H]2C=C(C)C[C@]1(N)c1ccc(=O)[nH]c1C2 [(-)-Huperzine A]
Library stock concentration: 20.6 mM
  scaled lipid accumulation score: 0.185

## C/C=C1\[C@H]2C=C(C)C[C@]1(N)c1ccc(=O)[nH]c1C2
[2]
  scaled lipid accumulation score: ≤ 0

## CC(C)(C)C(=O)Nc1ccccc1 [N-Pivaloylaniline]
[1]
  scaled lipid accumulation score: 0.066

## CC(C)=CCC/C(C)=C/CC/C(C)=C/CC[C@]1(C)CCc2cc(O)cc(C)c2O1 [.delta.-Tocotrienol]
[1]
  scaled lipid accumulation score: ≤ 0

## CC(C)[C@@H]1NC(=O)[C@H](Cc2ccccc2)NC(=O)[C@@H](CC(=O)O)NC(=O)CNC(=O)[C@H](CCCN=C(N)N)NC1=O [Cyclo [Arg-Gly-Asp-D-Phe-Val]]
Library stock concentration: 8.7 mM
  scaled lipid accumulation score: ≤ -0.003

## CN[C@H]1CC[C@@H](c2ccc(Cl)c(Cl)c2)c2ccccc21 [Sertraline] [listing 1 of 2 here]
  scaled lipid accumulation score: 1.23 (active)

## CN[C@H]1CC[C@@H](c2ccc(Cl)c(Cl)c2)c2ccccc21 [Sertraline] [listing 2 of 2 here]
[2]
  scaled lipid accumulation score: 0.147 and 0.63

## CN[C@H]1CC[C@@H](c2ccc(Cl)c(Cl)c2)c2ccccc21 [Sertraline hydrochloride]
Library stock concentration: 5.8 mM
  scaled lipid accumulation score: 0.777
[2]
  scaled lipid accumulation score: ≤ -0.055 and 0.281 and 0.318

## CN[C@H]1CC[C@@H](c2ccc(Cl)c(Cl)c2)c2ccccc21 [Sertraline HCl]
[3]
  scaled lipid accumulation score: 0.103
[2]
  scaled lipid accumulation score: 0.033

## CC(C)[C@H](NC(=O)CNC(=O)OC(C)(C)C)C(=O)N[C@H](C=O)C(C)C
Library stock concentration: 14 mM
  scaled lipid accumulation score: 0.022

## COC(=O)[C@H]1[C@H]2C[C@@H]3c4[nH]c5cc(OC)ccc5c4CCN3C[C@H]2C[C@@H](OC(=O)c2cc(OC)c(OC)c(OC)c2)[C@@H]1OC [Reserpine] [listing 1 of 3 here]
[2]
  scaled lipid accumulation score: 0.944 (active)

## COC(=O)[C@H]1[C@H]2C[C@@H]3c4[nH]c5cc(OC)ccc5c4CCN3C[C@H]2C[C@@H](OC(=O)c2cc(OC)c(OC)c(OC)c2)[C@@H]1OC [Reserpine] [listing 2 of 3 here]
  scaled lipid accumulation score: ≤ 0
[2]
  scaled lipid accumulation score: 0.574 and 0.771

## COc1ccc2c3c([nH]c2c1)[C@H]1C[C@H]2[C@H](C[C@@H](O)[C@H](OC)[C@H]2C(=O)O)CN1CC3 [Reserpinic acid hydrochloride]
  scaled lipid accumulation score: ≤ 0

## CCOC(=O)Oc1c(OC)cc(C(=O)O[C@@H]2C[C@@H]3CN4CCc5c([nH]c6cc(OC)ccc56)[C@H]4C[C@@H]3[C@H](C(=O)OC)[C@H]2OC)cc1OC [Syrosingopine]
  scaled lipid accumulation score: 0.248

## COC(=O)[C@H]1[C@H]2C[C@@H]3c4[nH]c5cc(OC)ccc5c4CCN3C[C@H]2C[C@@H](OC(=O)c2cc(OC)c(OC)c(OC)c2)[C@@H]1OC [Reserpine] [listing 3 of 3 here]
[2]
  scaled lipid accumulation score: 1.18 (active)

## COC(=O)[C@H]1[C@H]2C[C@@H]3c4[nH]c5cc(OC)ccc5c4CCN3C[C@H]2C[C@@H](OC(=O)/C=C/c2cc(OC)c(OC)c(OC)c2)[C@@H]1OC [Rescinnamin]
  scaled lipid accumulation score: 0.478

## CC1/C=C/C=C/C=C/C=C/C=C/C=C/C=C/C(OC2O[C@H](C)[C@@H](O)[C@H](N)[C@@H]2O)CC(O)C(C(=O)O)C(O)CC(=O)CC(O)CC(O)CC(O)CC(=O)CCCC(=O)CC(=O)OC1C(C)CC(C)C(O)CC(=O)c1ccc(N)cc1 (some centres undefined)
[2]
  scaled lipid accumulation score: ≤ 0

## CCN(CC)CC1CCCCN1CC(=O)N1c2ccccc2C(=O)Nc2cccnc21 (centres undefined)
[2]
  scaled lipid accumulation score: ≤ 0 and ≤ -0.006

## CCCCC/C=C\CC1OC1C/C=C\C/C=C\CCCC(=O)O (centres undefined)
Library stock concentration: 100 uM
  scaled lipid accumulation score: ≤ -0.021

## O=C(O)CCC/C=C\C[C@@H]1[C@@H](/C=C/[C@@H](O)COc2ccccc2)[C@H](O)C[C@@H]1O [16-phenoxy tetranor Prostaglandin F2.alpha.]
[1]
  scaled lipid accumulation score: ≤ 0
